Source: PubChem BioAssay (NCI)
About 83,000 compounds went through this panel and 20% of them were active in at least one assay; those are over-represented in the sample as a whole.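 96-well plates, one dose, 48 hours. Percent growth reported; active if below 10.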 A number with no mark means an inactive call. Active and inactive are the calls of the source.

The compounds below were run on HT29 colon (assay: NCI-60 one-dose screen, 48 h (100 = growth as untreated, 0 = no growth, -100 = all killed)). Settings: 10 µM unless noted.
Procedure: Growth inhibition of the HT29 human tumor cell line is measured as a screen for anti-cancer activity. Cells are grown in 96 well plates and exposed to the test compound for 48 hours. Compounds are tested at a single concentration, which is 10^-5 M for most compounds. The reported endpoint is percent growth (GI% or GIPRCNT), where numbers from 0 - 100% represent growth inhibition, and numbers from -100% - 0 represent cell death. For example, a value of 40 represents 60% growth inhibition. A value of 0 means no net growth occurred over the course of the experiment. A value of -40 indicates 40% of cells at the beginning of the experiment died by the end of the experiment. A value of -100 means all cells are dead at the end of the experiment.
NCI-60 Human Tumor Cell Lines Screen was performed using the standard one-dose NCI protocol, which is described in more detail at https://dtp.cancer.gov/discovery_development/nci-60/default.htm.
Compounds with GIPRCNT values below 10 were considered active. Activity score was based on GIPRCNT using the following formula: […]
Score is 0 for GIPRCNT values of 100 or above, 50 for GIPRCNT values of 0, and 100 for GIPRCNT values of -100.
`COc1cc2ncnc(Nc3ccc(Oc4ccnc(C)c4)c(C)c3)c2cc1NC(=O)CC1CCSS1` (stereo not given) was tested, and the growth was -80.7% (active). With `c1ccc2c(-c3nc(-c4c[nH]c5ncccc45)cs3)c[nH]c2c1` the growth was 79.2%. With `Nc1c(C(=O)Nc2c(Cl)cccc2Cl)sc2nc3c(cc12)C(=O)CCC3` the growth was 13.3%. Compound `C/C(=C(/c1ccccc1)c1ccc(N2C(=O)c3cccc4c(NCc5ccccc5)ccc(c34)C2=O)cc1)c1ccccc1` has a growth of 112%. In the case of `CN(C)c1cccc2[nH]c(-c3[nH]ncc3Nc3ccnc(N)n3)nc12`, the growth is reported as 0.0531% (active). `COc1ccc(-c2cc(-c3c(C)oc4cc5occc5c(OC)c4c3=O)nc(N)c2C#N)cc1OC` gave a growth of 67%. Compound `N#C/C(=C\c1ccc(-c2cccc(C(F)(F)F)c2)o1)c1nc(-c2ccco2)cs1` has a growth of 99.8%. For `CCCCC(=O)OC1CCCCC1C` (stereo not given), the growth was 88.2%. For `COc1cc2[nH]c(C(=O)c3cc(OC)c(OC)c(OC)c3)c(N)c2cc1C#CC1CC1`, the growth was 5.53% (active). For `CC(C)(C)c1cc(-n2c(-c3ccc(Cl)cc3)nc3cc(C(=O)Nc4ccc(Cl)cc4)ccc32)n[nH]1`, the growth was 89.5%. In the case of `Cn1cc(-c2nc(-c3c[nH]c4ncccc34)cs2)c2cc(Cl)ccc21`, the growth is reported as 38.5%. `COc1cc(-c2cc(-c3nc4ccccc4[nH]3)[nH]n2)cc(OC)c1OC` showed a growth of 69.3%. Compound `N#Cc1c(-c2ccc(O)cc2)c2c(N)nn(-c3ccccc3)c2[nH]c1=O` has a growth of 111%. `Cn1c(=O)c2c(nc(N3CCCC3)n2C)n(C)c1=O` gave a growth of 94.5%. In the case of `Cn1cc(-c2nc(-c3cn(C)c4ncccc34)cs2)c2ccccc21`, the growth is reported as 9.24% (active). `O=C1c2ccccc2NC(c2cn(-c3ccccc3)nc2-c2cccs2)N1Cc1ccccc1` (stereo not given) gave a growth of 75%. Work on `CCCCCCCCNc1cccc2c1C(=O)c1ccccc1C2=O` yielded a growth of 89.7%. `Cn1c2c(c3ccc(Cl)cc31)-n1cccc1C2=O` gave a growth of 70.8%. `c1ccc2[nH]c(-c3cc(-c4ccc5c(c4)OCO5)n[nH]3)nc2c1` gave a growth of 67.5%. `CCC(CC)C(=O)OC(C)COc1ccc(C(C)(C)C)cc1` (stereo not given) showed a growth of 71.7%. In the case of `O=C1/C(=C\C(Cl)=C/c2ccc([N+](=O)[O-])cc2)SC(=S)N1CCc1ccc(O)cc1`, the growth is reported as -15.3% (active). `COc1ccc2c(c1)C(Br)=C(CCO)C2c1ccccc1` (stereo not given) gave a growth of 41.8%. For `Brc1ccc2c(c1)c(-c1nc(-c3c[nH]c4ncccc34)cs1)cn2CCCN1CCCCC1`, the growth was -87.2% (active). `C#CCC(C)(O)/C=C/C1=C(C)CCCC1(C)C` (stereo not given) was tested, and the growth was 86.2%. `C=CC(=O)N[C@H](Cc1ccc(-c2cc(Cl)cc(Cl)c2)cc1)[C@H](O)[C@@H](O)C(=O)O` gave a growth of 81.5%. `CC(c1ccccc1)N1C(=O)C(C2SC(=S)N(C(C)c3ccccc3)C2=O)SC1=S` (stereo not given) showed a growth of 72.5%. With `CC(=O)O[C@H]1CC[C@@]2(C)[C@@H](CC[C@@H]3[C@@H]2CC(=O)[C@@]2(C)[C@H]3C[C@@H](C3CCCC3=O)[C@@H]2C(C)=O)C1` (stereo not given in full) the growth was 95.6%. `CN(C)CCCCC(C(=O)CBr)(c1ccccc1)c1ccccc1` was tested, and the growth was 8.94% (active). With `COc1cccc(-c2nn(-c3ccccc3)cc2-c2ccnc(NCCCNS(=O)(=O)c3ccc(Br)cc3)c2)c1` the growth was 9.65% (active). `Cn1cnc2c1c(=O)n(CCC(=O)Nc1ccc(F)cc1)c(=O)n2C` showed a growth of 86.6%. `COC(=O)[C@]12CC[C@@H](C)[C@H](C)[C@@H]1C1=CC(=O)[C@@H]3[C@@]4(C)C[C@@H](OC(C)=O)[C@H](OC(C)=O)[C@@](C)(COC(C)=O)[C@@H]4C(=O)C[C@@]3(C)[C@]1(C)CC2` showed a growth of 40.4%. In the case of `COc1cc(OC)c2c(c1)c1nc3cc(C)c(C)cc3nc1n2CCN(C)C`, the growth is reported as 85.8%. For `COc1ccc(-c2n[nH]nc2-c2cc3ccccc3s2)cc1O`, the growth was 29.9%. In the case of `CCSc1sc(-c2ccc(C)cc2)nc1[P+](c1ccccc1)(c1ccccc1)c1ccccc1`, the growth is reported as 2.52% (active). Work on `O=C(N/N=C/c1ccccc1SSc1ccccc1/C=N/NC(=O)c1ccccc1)c1ccccc1` yielded a growth of 43.3%. For `CC(C)(C)n1cc(-c2ccnc(NCCCNS(=O)(=O)c3ccc(Cl)cc3)c2)c(-c2cccc(F)c2)n1`, the growth was 27.6%. `Cc1ccc(/C=C(\C#N)c2cc3ccccc3n2C)cc1` was tested, and the growth was 17.1%. For `Cc1ccc2[nH]cc(-c3nc(-c4cn(C)c5ncccc45)cs3)c2c1`, the growth was 74.6%. `O=C(/C=C/c1cccc2ccccc12)Nc1ncc(Cc2ccccc2)s1` showed a growth of 14.1%. In the case of `Clc1cc(Cl)cc(Nc2ccc3c(OCCCN4CCOCC4)cccc3n2)c1`, the growth is reported as -64.5% (active).
